# KB-V1 MDR tox – KB-V1 MDR subline cytotoxicity. AID 1347076. 400,000 tested, 3.4% active. KB-V1 MDR cells viability, CellTiter-Glo, 72 h. Potency, µM (series often up to 46.1 µM), hits mostly cytotoxic; also: nearly all actives have a fitted effect of over 60% in size
#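 qHTS viability screen in drug-selected KB-V1 MDR cells: 72 h compound treatment at 37 degrees C, ATP luminescence end point.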
# TDP1 cell noCPT – qHTS for Inhibitors of human tyrosyl-DNA phosphodiesterase 1 (TDP1): qHTS in cells in absence of CPT | DT40 Tdp1-/- hTDP1 cells, no CPT, ATP luminescence, 48 h | Potency, µM (top dose mostly 46.2 µM), inactives show top-dose activity change, negative = growth inhibition, actives largely listed as inhibitors | 420,000 tested, 15% active | AID 686978, 2013; also: nearly all actives have a fitted effect of over 55% in size
#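 Chicken DT40 Tdp1-/- cells stably complemented with human TDP1 were seeded at 400 cells/well with DMSO in place of 20 nM camptothecin. After compound pinning, cells grew at least 48 hr at 37 °C; viability read by CellTiter-Glo luminescence.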
# HT1080-NT tox – kills 2HG-producing HT-1080-NT fibrosarcoma cells; 360,000 tested, 1.6% active; HT-1080-NT fibrosarcoma viability, CellTiter-Glo ATP luminescence, 48 h; Potency, µM (series often up to 46.1 µM), for inactives: at the highest dose activity, negative = less viability, usual class: cytotoxic; AID 686970;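 also: NT is the 2HG producing partner of a matched IDH1 knockdown line; 0% = DMSO-treated cells and -100% = media-only wells without cells; nearly all actives have a fitted effect of over 55% in size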
#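 HT-1080-NT fibrosarcoma cells (2HG-overproducing), 750 cells/well in RPMI with 5% FBS, dosed after 2 h and incubated 48 h at 37C. CellTiter-Glo luminescence normalized to DMSO and no-cell wells; concentration-response curves fitted and classed.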
# KB-3-1 tox – kills parental KB-3-1 adenocarcinoma cells. Potency, µM (titrated, usually from 46.1 µM), actives largely listed as cytotoxic. 400,000 tested, 1.4% active. KB-3-1 viability, CellTiter-Glo ATP luminescence, 72 h. AID 1347075; also: nearly all actives have a fitted effect of over 60% in size
#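 Cytotoxicity measured as CellTiter-Glo luminescence after 72 h at 37 C. Compound titrations were pinned onto drug-naive KB-3-1 parental adenocarcinoma cells grown in DMEM with 10% FBS, and normalized data fitted to concentration-response curves.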
# HT1080 IDH1KD tx – toxicity to HT-1080 IDH1 knockdown cells (counter line); HT-1080 IDH1 knockdown viability, ATP luminescence, 48 h; Potency, µM (series often up to 46.1 µM), for the others: top-dose activity, negative = toxicity, most hits filed as cytotoxic; 360,000 tested, 2% active; AID 686971;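 also: 0% = DMSO wells and -100% = cell-free medium wells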
#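 Knockdown cells (IDH1KD HT-1080) received compounds 2 h after plating at 750 cells/well and were kept 48 h at 37 °C in 5% FBS RPMI. A CellTiter-Glo luminescence read gave % activity for curve fitting.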
# TDP1 cell CPT – growth inhibition of DT40 Tdp1-/-;hTDP1 cells with camptothecin (screen for TDP1 inhibitors); chicken DT40 Tdp1-/-;hTDP1 cells + 20 nM CPT, ATP luminescence, 48 h; Potency, µM (series often up to 46.2 µM), for the others: top-dose activity change, negative = growth inhibition, usual class: inhibitors; 420,000 tested, 12% active; AID 686979; also: nearly all actives have a fitted effect of over 55% in size
#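 Chicken DT40 Tdp1-/- cells stably complemented with human TDP1 were seeded at 400 cells/well in medium containing 20 nM camptothecin, exposed to pin-transferred compounds, and grown at 37 °C for at least 48 hr. Viability was read as ATP luminescence.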
# Numbers without * were called inactive; i = inactive; ? = inconclusive; nt = not tested or not shown; ! = not confirmed by another sample; [ ] = dose if it differs, or a comment. A selection: hits, their analogues and other compounds. The true share with any hit is near 19%. Calls follow the shape of the dose curve; as a rule, active = well fitted curve in the direction sought with a large enough effect; inconclusive = small, poorly fitted or top-dose-only effect, or another doubt; inactive = no such curve, though single readings can be large; an effect the other way counts as inactive or inconclusive. Unless noted, % is scaled to controls: 0 for no effect and ±100 for the full control effect; potency is read from the fitted curve at half-maximal effect.
SMILES,KB-V1 MDR tox,TDP1 cell noCPT,HT1080-NT tox,KB-3-1 tox,HT1080 IDH1KD tx,TDP1 cell CPT
O=C(Cn1cnc2c(oc3ccccc32)c1=O)N1CCCc2ccccc21,4.1µM*,-15%,1%,i,0%,1%
COC(=O)[C@@]12C[C@@H](CC(=O)NCC34CC5CC(CC(C5)C3)C4)C(=O)N(Cc3ccc4c(c3)OCO4)C1=CCC(C)(C)C2,?,?,?,?,-26%,?
Cc1ccc(NCc2cccn2-c2nnc(N3CCC(C(=O)NCc4ccc(F)cc4)CC3)s2)cc1,nt,18µM*,nt,nt,nt,?
O=C(NN=C1CCCC1)c1[nH]c2ccc(Br)cc2c1-c1ccccc1,i,?,8.2µM*,i,5.8µM*,?
CCOc1ccc(Br)cc1S(=O)(=O)Nc1ccc(NC(=O)c2ccccc2C)cc1,i,-12%,-5%,i,-3%,-14%
CCOc1ccccc1N=NC1C(=O)N(C(N)=S)N=C1C (centres undefined),i,3.7µM*,9%,i,9%,16µM*
CC(C)(C)OC(=O)N[C@@H](COCc1ccccc1)C(=O)N[C@@H](CO)[C@H](O)[C@@H]1C[C@@H]1C(=O)NC1CCCCC1,i,-16%,17%,?,8%,?
O=C(NCCC1=CCCCC1)c1ccc2c(c1)N(Cc1ccccc1)C(=O)c1ccccc1S2=O (centres undefined),i,?,nt,i,nt,?
CC(=O)N1CCc2cc(NC(=O)C3(C)CCN3CCc3ccccc3)ccc21 (centres undefined),?,21µM*,?,i,?,21µM*
COc1cccc(CNC(=O)c2ccc(CSc3nc4ccncc4n3Cc3cccc(C)c3)cc2)c1,?,16µM*,nt,i,nt,21µM*
O=[N+]([O-])c1ccccc1N=Nc1ccc(O)cc1O,i,26µM*,-9%,i,-11%,?
C=CCN1C(=O)/C(=C/c2ccc(O)c(OC)c2)S/C1=N/c1nccs1,15µM*,?,-2%,i,?,-20%
CCCCC(=O)Nc1ccc(OCc2cc(=O)n3c(C)csc3n2)cc1,i,?,nt,i,nt,?
CCCn1c(COc2ccc(C(=O)O)cc2)nc2ccccc21,i,0%,14%,i,12%,-14%
c1cncc(CNc2ncncc2-c2ccoc2)c1,nt,-23%,nt,nt,nt,?
COc1cccc(CN2CCC2(C)C(=O)Nc2ccc(Cl)c(Cl)c2)c1F (centres undefined),i,?,-22%,i,?,21µM*
Cc1ccc(S(=O)(=O)N2CCN(c3nc(-c4ccc(CN5CCNCC5)s4)nc4ccccc34)CC2)cc1,i,22µM*,nt,i,nt,?
COc1ccccc1CNC(=O)c1ccc(CS(=O)(=O)c2c(Cl)cccc2Cl)o1,i,?,nt,i,nt,?
Cc1cccc(C)c1NC(=O)c1sccc1SCc1cccc(C(F)(F)F)c1,?,18µM*,2%[9.24 µM],?,?,16µM*
COCCNC(=O)CCCn1c(SCC(=O)c2ccc(Br)cc2)nc2c(sc3ccccc32)c1=O,nt,-3%,nt,nt,nt,-5%
O=C(Nc1ccc(Oc2ccccc2)cc1)C1CCN(S(=O)(=O)c2ccccc2)CC1,6.5µM*,9.2µM*,nt,?,nt,?
O=c1cc(-c2ccncc2)oc2ccccc12,?,?,-13%,i,-5%,-30%
O=C(Nc1ccccc1)c1cc(C2CCCCN2C(=O)OCc2ccccc2)on1 (centres undefined),i,-19%,-8%,i,-19%,-21%
COc1ncnc2c1oc1nc(C)c3c(c12)CC(C)(C)OC3,i,?,2%,i,11%,5%
Cc1cccc(-c2nc(N3CCN(c4ccc(F)cc4)CC3)c3ccccc3n2)c1,i,?,nt,i,nt,?
SMILES,KB-V1 MDR tox,TDP1 cell noCPT,HT1080-NT tox,KB-3-1 tox,HT1080 IDH1KD tx,TDP1 cell CPT
CCCCCCN1C[C@@H](n2cc(C3CC3)nn2)[C@H](O)C[C@@H]1c1ccc(C)cc1,i,?,-28%,i,?,?
CCOC(=O)c1c(-c2ccc(C)cc2)csc1NC(=O)c1nc(SC(C)C)ncc1Cl,i,4%,nt,i,nt,0%
COC(=O)[C@@]12CCCCN1[C@H](c1ccc(-c3ccc(C(C)=O)cc3)c(OC)c1)[C@@H]1C(=O)N(C)C(=O)[C@@H]12,i,15µM*,4%,i,0%,16µM*
O=C(NCC(c1cccs1)N1CCOCC1)c1cc(F)cc(F)c1 (centres undefined),?,15µM*,7.3µM*,?,5.8µM*,21µM*
O=C(O)CNC(=O)/C(=C\c1ccc2c(c1)OCO2)NC(=O)c1ccc(Br)cc1,i,-23%,17%,i,21%,9%
Cc1ccc(NS(=O)(=O)c2ccc(-n3cccn3)cc2)c(C)c1,i,?,2%,i,-17%,18µM*
Fc1ccccc1Cn1nnc2c(-n3ccnc3)ncnc21,i,?,-9%,i,-3%,-13%
C/C(=C\C(=O)c1ccc(F)cc1)Nc1ccc(N2CCOCC2)cc1,21µM*,-27%,-3%,i,2%,-3%
COc1ncc2nc(-c3ccc(F)cc3)c(=O)n(CCC#N)c2n1,nt,-13%,nt,nt,nt,0%
COc1ccc(NC(=O)c2cc(-c3ccc(C)o3)nc3ccccc23)cc1OC,16µM*,16µM*,?,?,?,18µM*
Cc1csc(SCC(=O)N(C)C2CCS(=O)(=O)C2)n1 (centres undefined),i,15%,20%,i,4%,-28%
COc1cc2c(C(=O)N(C)c3cc(Cl)ccc3OC)cn(CC(C)C)c(=O)c2cc1OC,?,8.2µM*,nt,i,nt,9.2µM*
CCCCCCCCOC(=O)c1cc([N+](=O)[O-])c(Sc2ncnc3nc[nH]c23)c([N+](=O)[O-])c1,?,3.3µM*,?,?,13µM*,2.6µM*
OCCCc1nc2ccccc2[nH]1,i,0%,-13%,i,-11%,4%
Cc1n[nH]c(C)c1S(=O)(=O)N(CC(=O)NCc1ccccc1Cl)c1ccc(C(C)C)cc1,i,16µM*,nt,i,nt,?
O=C(/C=C/[C@H]1O[C@@H](n2cnc3c(NC(=O)c4ccccc4)ncnc32)[C@H](O)[C@@H]1O)NCc1cccc2ccccc12,i,-22%,3%,i,0%,0%

# Screening results from PubChem.
